Screens (PubChem BioAssay)
TSHR antagonist = antagonists of human thyroid stimulating hormone receptor; TSHR-expressing cells, TSH-stimulated cAMP HTRF, 2 h; active compounds read low; activity change, negative = inhibition, % at 11.5 µM; hit rate 0.2% among 330,000; P16473;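 active means activity change below a set negative limit, meaning inhibition stronger than a set level, cut at about -70% in these data; inconclusive means activity change between two set negative limits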; further: on the % scale 0 is the no-effect control and ±100 the full control effect
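Freshly harvested TSHR cells receive pin-tooled compound, then EC80 TSH at 4nM final. After 2 hours at 37 deg C, antibody in lysis buffer and cAMP-d2 are added; 30 minutes at ambient temperature precede the HTRF read.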
DRD3 agonist = D3 dopamine receptor (human) agonism. D3R DiscoveRx beta-arrestin cells, luminescence, 90 min. max activation, %. hit rate 0.58% among 410,000; in the data active means max activation above about 30%; further: 0% is about no effect
Target sequence (P35462 whole entry, looked up): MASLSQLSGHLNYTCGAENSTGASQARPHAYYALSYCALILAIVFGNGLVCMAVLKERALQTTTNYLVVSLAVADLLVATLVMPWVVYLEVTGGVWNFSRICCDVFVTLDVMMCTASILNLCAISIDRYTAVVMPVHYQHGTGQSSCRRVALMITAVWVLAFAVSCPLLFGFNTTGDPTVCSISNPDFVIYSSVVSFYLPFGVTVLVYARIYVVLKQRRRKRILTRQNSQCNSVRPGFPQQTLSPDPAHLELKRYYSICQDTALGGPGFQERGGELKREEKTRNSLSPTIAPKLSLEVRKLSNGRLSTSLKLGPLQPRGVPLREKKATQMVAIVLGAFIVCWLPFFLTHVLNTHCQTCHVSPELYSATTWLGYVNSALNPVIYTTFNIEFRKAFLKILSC
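Agonist mode: compounds and dopamine controls were applied to plated cells for 90 min at 37 degrees C after an overnight attachment at 1500 cells/well. Luminescent read-out followed 30 - 60 minutes at room temperature with DiscoveRx detection reagent.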
DRD3 antagonist = blocks the human D3 dopamine receptor; D3R cells, DiscoveRx beta-arrestin luminescence, antagonist mode; active compounds read low; max response, negative = inhibition, %; hit rate 2.5% among 360,000; in the data active means max response below about -50%; inconclusive means no clear call, values can overlap the other calls; further: on the % scale 0 is the no-effect control and ±100 the full control effect
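Cells expressing the human receptor were seeded at 1500 cells/well, incubated overnight at 37 degrees C in 5% CO2, then exposed to library compounds with dopamine controls for 90 minutes at 37 degrees C before luminescent detection.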
B2AR arrestin = beta2AR (human) beta-arrestin recruitment activity; beta-arrestin recruitment to beta2AR, cell-based reporter; Potency, µM (top dose mostly 46.1 µM), for the others: at the top dose activation, most hits filed as activators; hit rate 0.02% among 330,000; active means well fitted activation curve with a large enough effect; inconclusive means small, poorly fitted or top-dose-only effect;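 further: potency means the concentration at half of the fitted maximal effect; 0% = DMSO controls and full agonism = EC100 isoproterenol or metaproterenol; nearly all actives have a fitted effect of over 65% in size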
An asterisk follows results filed as active; ? = inconclusive; . = not tested or not shown. Hits are enriched below; roughly 2.9% of the tested compounds scored in any of these assays.

SMILES | TSHR antagonist | DRD3 agonist | DRD3 antagonist | B2AR arrestin
CCOC(=O)c1ccc(NC(=S)N(CCCN2CCCC(C)C2)Cc2cccs2)cc1 (centres undefined) | 1.9 | -18.9 | -86.8* | 0.0%
COc1ccc(/C=C/C(=O)NC(=S)Nc2ccc(S(=O)(=O)Nc3cc(OC)ncn3)cc2)cc1 | -10.5 | 8.9 | -26.6 | 0.1%
COc1ccc(C(=O)NC2CC3CCCC(C2)N3Cc2ccccc2)c(OC)c1 (centres undefined) | 7.9 | -18.3 | -89.2* | -1.1%
O=C(C1CCCN(S(=O)(=O)c2cccc3nonc23)C1)N1CCN(c2cccc(C(F)(F)F)c2)CC1 (centres undefined) | . | -7.6 | . | .
CCOc1ccc(CCNC(=O)c2cn(-c3ccc(OC)cc3)c(=O)c3ccccc23)cc1OCC | . | -19.4 | . | .
COCCCNCCOCCOc1ccc(C)cc1Br | 41.0 | -25.6 | ? | -0.6%
COc1ccc(C(CNC(=O)c2cccc(S(=O)(=O)N(C)c3ccccc3)c2)N2CCCC2)cc1 (centres undefined) | 2.9 | -24.7 | -66.0* | 0.2%
O=C(/C=C/c1cccs1)N1CCC2(CC1)Oc1ccc(Cl)cc1C(=O)C21CC(c2cccnc2)=NO1 (centres undefined) | -7.7 | 37.1* | 80.1 | -1.1%
O=C(N/N=C/c1ccc(O)cc1O)C(=O)N/N=C/c1ccc(O)cc1O | 2.2 | 39.5* | 5.1 | -1.0%
CC(C)C[C@H]1CNC(=S)N1CC1CCN(CCC23CC4CC(CC(C4)C2)C3)CC1 | . | -44.8 | -72.3* | .
CC1=C(C(=O)N2CCCCC2)C(c2cccc(Cl)c2)n2c(nc3ccccc32)N1 (centres undefined) | . | -8.6 | . | .
Clc1ccc(Cl)c(OCCCCNCc2ccccc2)c1 | 3.7 | -13.3 | -69.1* | -0.3%
COc1ccc(Cn2ccc3nc(C)c(C(=O)N4CCN(c5ccccc5OC)CC4)cc3c2=O)cc1 | . | 18.2 | . | .
O=C(Nc1ccc(Br)cc1F)c1cc(S(=O)(=O)NCc2ccc(F)cc2)ccc1F | . | 0.7 | . | .
CC(C)c1cnc2c(c1SCC(=O)c1ccc(Cl)cc1)c(=O)n(C)c(=O)n2C | . | -5.3 | . | .
c1csc(-c2nc(CN3CCSCC3)cs2)c1 | 5.3 | -35.0 | -57.8* | 0.0%
Oc1ccc(CN2CCN(Cc3ccccc3)CC2)c2cccnc12 | 4.4 | -16.0 | -58.1* | -0.2%
CCOc1ccccc1NC(=O)CNC(=O)c1nn(-c2ccc(OC)c(OC)c2)c(=O)c2ccccc12 | -19.7 | 17.7 | 82.0 | 0.0%
COc1cc(NC(=O)C2CCN(C(=O)c3sc4nc[nH]c(=O)c4c3C)CC2)cc(OC)c1OC | . | -8.9 | . | .
Cc1ccc(C(=O)CCC(=O)OCC(=O)Nc2nnc(-c3ccccc3)o2)cc1 | -6.9 | -4.7 | 12.7 | 0.3%
CCCN1CCC(NC(=O)Nc2ccc(F)cc2F)CC1 | 3.4 | -4.4 | -53.2* | -0.5%
Cc1ccc2c(c1)-c1c(ssc1=S)C(C)(C)N2C(=O)c1ccco1 | -19.8 | -26.0 | -61.8* | -0.4%
Cn1c(Cn2nnc3ccccc32)nnc1SCC(=O)N1c2ccccc2CCc2ccccc21 | -7.0 | -3.9 | -20.5 | 0.5%
CC1=NC(=O)C(N=Nc2ccccc2C(=O)O)N1c1ccccc1 (centres undefined) | -10.3 | 31.5* | 51.4 | -0.4%
CCCN(CCC(=O)Nc1cc(OC)cc(OC)c1)CC1CC1 | -5.8 | -4.2 | 22.0 | -0.7%
SMILES | TSHR antagonist | DRD3 agonist | DRD3 antagonist | B2AR arrestin
Brc1ccccc1OCCCCn1cnc2ccccc21 | -14.3 | 1.4 | -9.3 | 0.2%
CCc1ccc(-c2cc(C)no2)cc1S(=O)(=O)Nc1cc(C)on1 | 6.1 | -23.8 | -75.4* | -0.1%
Cc1ccc(CN2CCN(C3CCCC3)C(CCO)C2)s1 (centres undefined) | 18.1 | -22.7 | -51.1* | -0.3%
Cc1cccc(N2CCN(C(=O)CSc3nc4ccccc4nc3N3CC(C)OC(C)C3)CC2)c1C (centres undefined) | -28.8 | 76.4* | 39.1 | -0.3%
CC(=O)N1CCc2cc(S(=O)(=O)NCCCN3CCN(Cc4ccccc4)CC3)ccc21 | -1.8 | 3.9 | ? | -0.2%
Oc1c(CN2CCc3ccccc3C2)cc(Cl)c2cccnc12 | 7.9 | -24.8 | -138.9* | 7.08µM*
Cc1ccc(-c2nc3c(C)cc(Br)cn3c2Cc2cccc(F)c2)cc1 | . | -10.5 | -57.3* | .
OCCC1CN(Cc2cc(F)ccc2F)CCN1CCCc1ccccc1 (centres undefined) | 11.1 | -17.7 | -85.6* | -2.9%
CCC(C)NCCCOc1ccc(Cl)cc1C(C)(C)C (centres undefined) | 4.6 | -11.2 | -68.9* | 0.2%
COc1cc2cc(C(=O)N3CCN(Cc4ccc5c(c4)OCO5)CC3)[nH]c2cc1OC | 23.3 | -7.4 | -25.0 | 0.2%
COc1cc(Cl)c(C)cc1NC(=O)c1cc(S(=O)(=O)N2CCCC2)ccc1F | . | 1.5 | . | .
COc1ccc(C(=O)c2cn(Cc3cccc(C)c3)c3cc4c(cc3c2=O)OCCO4)cc1OC | . | 1.8 | . | .
C[C@@H]1CN([C@H](C)CO)S(=O)(=O)c2ccc(Br)cc2O[C@H]1CN(C)C(=O)C1CCCCC1 | . | 3.9 | -73.9* | .
COc1ccc(NS(=O)(=O)c2ccc(N/N=C(\C)c3ccncc3)c([N+](=O)[O-])c2)cc1 | ? | -12.5 | -64.8* | 5.4%
N#Cc1c(NC(=O)c2ccc(-c3ccccc3[N+](=O)[O-])o2)sc2c1CCCC2 | -11.3 | -13.8 | -116.6* | -0.7%
O=C(NCCN1CCC(n2c(=O)[nH]c3ccccc32)CC1)c1c(F)cccc1F | . | -12.4 | -92.4* | .
Cc1ccccc1-c1cc(C(=O)Nc2sc(C)c(C)c2C(N)=O)c2ccccc2n1 | -7.4 | 2.6 | 56.3 | -0.3%
COc1ccc(NC(=O)c2cnn(-c3ccccc3)c2C)c(OC)c1 | 15.8 | 0.4 | -61.1* | -0.2%
O=[N+]([O-])c1ccc(O)c(C=Nc2ccc3c(c2)OCO3)c1 | 2.6 | -12.2 | -68.3* | -0.3%
COc1cccc2cc(-c3nc(Nc4cccc(C)c4)sc3C)c(=O)oc12 | . | 80.3* | . | .
Brc1cccc(OCCn2ccnc2)c1 | 9.1 | -3.0 | -65.3* | -0.2%
CC1=NC(=O)C(N=Nc2ccccc2)N1c1ccccc1 (centres undefined) | -7.2 | -3.0 | -58.4* | -0.1%
O=C(CCC(=O)N/N=C/c1cc(Cl)cc(Cl)c1O)NCc1ccccc1 | -17.8 | -7.3 | -53.7* | 0.2%
COc1ccccc1C(=O)NCCN1CCC(n2c(=O)[nH]c3ccccc32)CC1 | . | -16.3 | 0.0 | .
COC(=O)c1cc(COc2ccc3oc(C)c(C(=O)OC)c3c2)c(C)o1 | -16.5 | 76.0* | 52.4 | 0.1%
SMILES | TSHR antagonist | DRD3 agonist | DRD3 antagonist | B2AR arrestin
COc1cccc(OCCNCc2ccccc2)c1 | 6.5 | -15.2 | -79.0* | 0.2%
CCOc1cc(C(=O)NCc2ccncc2)cc(OCC)c1OCC | -33.5 | -28.1 | -100.2* | -0.3%
COc1cc(C(=O)NCCNC(=O)c2cnccn2)cc(OC)c1OC | -81.8* | 17.6 | -3.6 | -0.1%
c1ccc(OCCNc2nc(NCC3CC3)nc3ccsc23)cc1 | . | -2.0 | 14.4 | .
O=C1C2CCCCN2C(=O)N1CCCCN1CCN(c2cccc(C(F)(F)F)c2)CC1 (centres undefined) | . | -25.8 | -139.7* | .
COc1ccccc1C(C)NCC(=O)NCc1ccc(C)cc1 (centres undefined) | -2.8 | -36.4 | -58.5* | -0.7%
CCOC(=O)c1nc(C)sc1-c1ccnn1S(=O)(=O)c1ccc(C)cc1 | -77.7* | -12.7 | -12.7 | 3.5%
